# Reference: PubChem BioAssay (NCI)
# The panel holds about 83,000 compounds, 20% with a hit somewhere; the sample as a whole holds those more often.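 Compound tested at a single concentration for 48 hours in 96-well plates; a percent growth value below 10 was scored as active.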 A number with no mark means an inactive call. Active and inactive are the calls of the source.
# Key:
# Assay in all cases: NCI-60 one-dose screen, 48 h (100 = growth as untreated, 0 = no growth, -100 = all killed)
# Details in all cases: 10 µM unless noted
# HCT-15 colon = tested on: HCT-15 colon
# HT29 colon = tested on: HT29 colon
# SNB-75 CNS = tested on: SNB-75 CNS
# SNB-19 CNS = tested on: SNB-19 CNS
# U251 CNS = tested on: U251 CNS
# PC-3 prostate = tested on: PC-3 prostate
# SK-MEL-5 melanoma = tested on: SK-MEL-5 melanoma
# UACC-62 melanoma = tested on: UACC-62 melanoma
# LOX IMVI melanoma = tested on: LOX IMVI melanoma
# SK-MEL-28 melanoma = tested on: SK-MEL-28 melanoma
SMILES,growth (HCT-15 colon),growth (HT29 colon),growth (SNB-75 CNS),growth (SNB-19 CNS),growth (U251 CNS),growth (PC-3 prostate),growth (SK-MEL-5 melanoma),growth (UACC-62 melanoma),growth (LOX IMVI melanoma),growth (SK-MEL-28 melanoma)
CCN1C(=O)N(CC)C2C1N=C(SCc1ccc(Cl)cc1)N2/N=C/C=C/c1ccccc1OC (stereo not given),31.4%,58.3%,50.1%,79.3%,68.8%,43.7%,44.2%,31.2%,44.5%,70.9%
Nn1c(=O)c(=O)[nH]c2c(cnn2-c2ccccc2)c1=O,101%,110%,92.5%,103%,105%,106%,101%,102%,101%,113%
COc1ccc(-c2ccc(-c3ccc(C(=N)N)nc3)s2)cc1Cl,-77.4% (active),2.52% (active),80.5%,-35.8% (active),-71.7% (active),-28.3% (active),76%,96.3%,-76.4% (active),97.2%
CCCC(CC)(C(=O)Nc1ccc2nc(C)cc(N)c2c1)C(=O)Nc1ccc2nc(C)cc(N)c2c1,110%,99.1%,100%,103%,107%,95.8%,99.5%,102%,100%,110%
CCOC(=O)C(Cc1ccc(OC)cc1)C(=O)OCC,36.7%,21.3%,30.1%,41.7%,37.2%,47.2%,53.1%,33.4%,17%,51.5%
O=C(Nc1ccccc1N1CCCC1=O)c1oc2ccc(F)cc2c1-c1cnn(-c2ccccc2)c1,44.9% [50 µM],62.2% [50 µM],14.8% [50 µM],54.5% [50 µM],62.8% [50 µM],39.7% [50 µM],10.6% [50 µM],46.1% [50 µM],42.2% [50 µM],72% [50 µM]
N#CC1=C(N)Oc2ccc3ccccc3c2C1c1ccc([N+](=O)[O-])cc1 (stereo not given),87.6%,105%,61.7%,86.8%,94.2%,69.8%,86.2%,77.3%,74.6%,99.1%
OCCNCCNC(Cc1ccc(Cl)cc1)c1ccccc1 (stereo not given),93.3%,59.9%,72.8%,96.9%,94.2%,55.3%,95.2%,59.7%,83.8%,81.5%
Cc1ccc(Cl)cc1NC(=O)c1sc2nc3c(cc2c1N)C(=O)CCC3,45.9%,28.8%,48%,68.1%,59.1%,55.8%,27%,53.1%,68.1%,67%
N#C/C(=C\c1ccc(-c2cccc(C(F)(F)F)c2)o1)c1ccccc1,62.5%,86.3%,85%,99.1%,100%,90.4%,92.6%,71.4%,86.5%,98.4%
Cc1ccc(-c2nc(-c3cn(C)c4ncccc34)cs2)cc1,-18% [100 µM] (active),-68.1% [100 µM] (active),-40.2% [100 µM] (active),-21.1% [100 µM] (active),-7.83% [100 µM] (active),-20.6% [100 µM] (active),-84.9% [100 µM] (active),-50.3% [100 µM] (active),-41% [100 µM] (active),-19.7% [100 µM] (active)
Cc1ccc(/C=C/C(=O)c2cccc(OCCCOc3cccc(C(=O)/C=C/c4ccc(C)cc4)c3)c2)cc1,64.4%,51.5%,70.2%,77.2%,41%,72.2%,90.2%,62.9%,25.5%,97.7%
CCCCCN(CCCCC)CC(O)c1cc(C)c2ccc3cc(C(C)C)ccc3c2c1 (stereo not given),-86.3% (active),-43.9% (active),75.8%,7.47% (active),-87.4% (active),53.3%,79.1%,91.3%,-93.9% (active),88.1%
N#Cc1c(-c2ccccc2)nc(SCC(O)CN2CCOCC2)nc1N1CCOCC1 (stereo not given),80.1%,68.5%,-4.63% (active),65.8%,81.4%,56.5%,66.6%,42.9%,78%,59.9%
CNCc1cccc2c1OCCOCCOCCNS(=O)(=O)c1ccc(cc1)-c1cnc(N)c(n1)C(=O)N2,89.8%,12.4%,65.4%,18.2%,14.1%,20.1%,77%,23.2%,2.85% (active),51%
